Out of some 52,000 compounds screened, about 4,300 (8.3%) were called active. This excerpt belongs to a sample that is enriched for actives. A number with no mark means an inactive call. No stated cut-off is given here; in the data, active means survival mostly below about 52% (no sharp cut-off); inactive means mostly above about 56%.

We go through 61 compounds from PubChem BioAssay AID463173 (ICCB-Longwood Screening Facility, Harvard Medical School, 2010).

The assay concerns DeltatarO mutant. Description: S. aureus survival, RN4220 and DeltatarO strains – OD600, teichoic acid synthesis inhibitors, primary screen (AID 463173). The following applies: S. aureus RN4220 wild type/DeltatarO growth, OD600, 18 h, stronger effect = lower value, screened at 18.75 µg/mL (by protocol).
Turning to `CCSc1nc2n(n1)C(c1ccc(Cl)cc1Cl)C(C(=O)Nc1ccccc1C)=C(C)N2` (stereo unspecified), the survival is 67%.

With `CCOC(=O)c1cc(-c2ccc(F)cc2)n(CCC(=O)Nc2cc(OC)cc(OC)c2)c1C`, the survival is 71%.

On to `COc1ccc(CNC(=O)c2ccc3c(c2)CCN3S(=O)(=O)c2ccc(Cl)cc2)cc1`, for which the survival was 62%. The value for `O=C(Nc1nc2c(F)cc(F)cc2s1)c1ccc(S(=O)(=O)N2CCc3ccccc32)cc1` was 115%; that for `CCCCCNC(=O)c1c[nH]c2ccc(S(=O)(=O)N3CCC(C)CC3)cc2c1=O` was 97%.

In the case of `COc1ccc2c(c1)CC(NC(=O)Nc1ccc(Br)c(C)c1)CO2` (stereo unspecified), the survival is 75%. The value for `O=C(COc1ccc(F)cc1)Nc1ccc2nc(SCC(=O)N3CCCC3)sc2c1` was 91%; that for `CCOCCCNC(=O)C(c1ccccc1)N(Cc1ccc2c(c1)OCO2)C(=O)c1ccc(NC(C)=O)cc1` (stereo unspecified) was 51%. The value for `CCOc1ccc(Oc2nc(NCC(C)C)nc(N3CCOCC3)n2)nn1` was 79%; that for `Cc1nc(N2CCOCC2)c2c(C(=O)NCCc3ccccc3)c(C)oc2n1` was 0% (active). As for `COc1ccc(NC(=O)CN2CCCN(Cc3ccc(Cl)cc3)S2(=O)=O)cc1Cl`, the survival was 60%. The value for `CCS(=O)(=O)N1N=C(c2ccc(C)cc2)CC1c1cc2ccc(OC)cc2nc1Cl` (stereo unspecified) was 44% (active); that for `O=C(NCc1cccc(Cl)c1)C1CCCN(c2nn3cc(-c4ccc(F)cc4)nc3s2)C1` (stereo unspecified) was 87%; that for `O=C1COc2cc(S(=O)(=O)NCc3ccco3)c(Cl)cc2N1` was 98%. For `Cn1cc(S(=O)(=O)c2ccccc2)c(=O)c2cc(F)c(N3CCCC3)cc21` the value was 123%; for `CCn1c(SCC(=O)Nc2ccccc2C(=O)OC)nc2ccsc2c1=O`, 94%. The value for `O=C(NCc1ccc(Cl)cc1)c1cnc2sc(N3CCOCC3)nn2c1=O` was 52% (active); that for `COCCCNC(=O)c1ccc(-n2c(-c3ccccc3)cc3c2CCCC3)cc1` was 70%; that for `COc1cc(NC(=O)N2CCC(CN3CCCC3)CC2)cc(OC)c1OC` was 79%. With `Cc1ccc(-c2nn3c(-c4ccc(C)cc4)nnc3c3ccccc23)cc1`, the survival is 20% (active). The value for `CCn1c(CNC(=O)C23CC4CC(CC(C4)C2)C3)nnc1SCC(=O)Nc1ccc(C)cc1` was 60%. For `CCOC(=O)N1CCN(C(=O)CN(c2cccc(Cl)c2C)S(=O)(=O)c2ccc(C)cc2)CC1` the value was 119%; for `O=C(CC(c1cccs1)N1Cc2ccccc2C1=O)Nc1ccccc1F` (stereo unspecified), 78%. In the case of `CCc1ccccc1NC(=O)Cn1cc(C(=O)c2ccc(Cl)cc2)c(=O)c2ccc(C)nc21`, the survival was 78%. The value for `COc1ccc(N2CCN(S(=O)(=O)c3ccc(CC(C)C)cc3)CC2)cc1` was 56% (active); that for `Cc1ccccc1OCc1ccc(-c2nc(C#N)c(N3CCCCC3)o2)o1` was 99%. Consider `CCN1CCN(c2cc(C)c3cc(NC(=O)/C=C/c4ccc(OCCC(C)C)cc4)ccc3n2)CC1`, for which the survival is 112%. For `COc1ccccc1NC(=O)C1=C(C)NC(=S)NC1C` (stereo unspecified) the value was 86%; for `Cc1ccc(-c2cc(C(=O)NCc3ccccc3Cl)c3ccccc3n2)cc1C`, 68%. For `COc1ccc(-c2cc(C(F)(F)F)n3nc(C(=O)Nc4cccc(Cl)c4Cl)cc3n2)cc1OC` the value was 123%; for `COc1cccc(CNS(=O)(=O)c2ccc3c(c2)C(C(C)C)C(=O)N3)c1` (stereo unspecified), 129%; for `CSc1ccc(C2c3c(oc4cc(C)cc(C)c4c3=O)C(=O)N2Cc2ccco2)cc1` (stereo unspecified), 57%.

In the case of `Cc1ccc(-c2nc(C)c(CCNS(=O)(=O)c3ccc(F)c(C(F)(F)F)c3)s2)cc1`, the survival was -4% (active). The value for `CCOc1ccc(CCNC(=O)c2cccc(-n3c(C)nc4cccnc43)c2)cc1` was 90%; that for `CCS(=O)(=O)N1CCCC(c2nc3c(nnn3Cc3ccc(C)cc3)c(=O)[nH]2)C1` (stereo unspecified) was 88%. For `Cc1cccc(S(=O)(=O)c2cn(Cc3ccc(F)cc3)c3cc(N4CCCCC4)c(F)cc3c2=O)c1` the value was -2% (active); for `Cc1ccc2nc(C)cc(C(=O)O)c2c1`, 99%. For `COCCNc1c(-c2ccc(N)cc2)nc2ccc(C)cn12` the value was 65%; for `CC(C)c1ccc(OCC(=O)Nc2c(C(=O)c3ccc(F)cc3)oc3ccccc23)cc1`, 65% (active). Consider `CCOc1ccc(NC(=O)c2ccc3c(=O)n4nc(Nc5ccccc5C)sc4nc3c2)cc1`, for which the survival was 113%. As for `Cn1nc(C(=O)N2CCN(c3ccc(Cl)cc3)CC2)c2c1-c1ccccc1S(=O)(=O)C2`, the survival is 51%. As for `CCOC(=O)c1scc(-c2ccc(C)cc2)c1S(=O)(=O)N1CCN(c2ccccc2)CC1`, the survival was 73%. The value for `COC(=O)CSc1nc2c(cc1C#N)CCCC2` was 106%; that for `Cc1ccc(NC(=O)C(Cc2c[nH]c3ccccc23)NC(=O)OC(C)(C)C)c(C)c1` (stereo unspecified) was 27% (active). Consider `COC(=O)c1nc2n(n1)C(c1cc(OC)ccc1OC)C(C(=O)Nc1ccc(C)cc1C)=C(C)N2` (stereo unspecified), for which the survival is 79%. The value for `CC(=O)c1ccc(N2CCN(S(=O)(=O)c3ccc(-c4cc(C(F)(F)F)on4)s3)CC2)cc1` was 96%. For `Cc1cc(C(=O)Nc2ccc(-n3c(C)nc4ccccc4c3=O)cc2)ccc1[N+](=O)[O-]` the value was 131%. The value for `O=C(Cn1cc(C(=O)c2ccco2)c2ccccc21)Nc1ccccc1C(F)(F)F` was 74%; that for `COc1ccc2cc(C(=O)NCc3ccc4c(c3)CCN4C(=O)c3ccc(C)cc3)[nH]c2c1` was 75%; that for `Cc1ccc(NC(=O)c2sc3nc(-c4cc5ccccc5oc4=O)[nH]c(=O)c3c2C)c(C)c1` was 39% (active). As to `Cc1cccc(NS(=O)(=O)c2ccc3oc(=O)c4ncn(C)c4c3c2)c1C`, the survival is 109%.

Consider `CCOc1c(Br)cc(C2CC(=O)Nc3cc4c(cc32)OCO4)cc1OC` (stereo unspecified), for which the survival was 127%. For `O=C(Nc1ccccc1)c1ccc(S(=O)(=O)N2CCCC2)cc1` the value was 94%; for `CCOc1ccc(-n2c(SC(C)C(=O)OC)nc3c([nH]c4ccccc43)c2=O)cc1` (stereo unspecified), 0% (active). The value for `O=C(CCC(=O)N1CC2CCCN2c2ccccc21)NCc1ccccc1Cl` (stereo unspecified) was 69%. For `CN(C)c1ccc(-c2nc3cnccn3c2Nc2cccc(C(F)(F)F)c2)cc1` the value was 83%; for `N#CSc1ccc(NCCO)cc1C(F)(F)F`, 95%; for `CCCN(CCC)CCNC(=O)c1cc(-c2ccc(Br)s2)nc2ccccc12`, 68%. As to `CCOC(=O)c1cc(S(=O)(=O)Nc2cc(OC)ccc2OC)[nH]n1`, the survival was 119%. For `Cc1ccc(C)c(NC(=O)CCn2nc(C)c3c(C)n(-c4ccccc4)nc3c2=O)c1` the value was 37% (active). The value for `O=C(CSc1nc2c(oc3ccccc32)c(=O)n1-c1ccccc1)Nc1ccccc1F` was 66%.
